HT1080-NT tox – kills 2HG-producing HT-1080-NT fibrosarcoma cells; Potency, µM (titrated, usually from 46.1 µM), for inactives: at the highest dose activity, negative = less viability, actives largely listed as cytotoxic; 1.6% of 360,000 active; HT-1080-NT fibrosarcoma viability, CellTiter-Glo ATP luminescence, 48 h;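 also: NT is the 2HG producing partner of a matched IDH1 knockdown line; potency is read from the fitted curve at half-maximal effect; 0% = DMSO-treated cells and -100% = media-only wells without cells; nearly all actives have a fitted effect of over 55% in size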
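HT-1080-NT; 750 cells/well; 5% FBS RPMI; 48 h compound, 37 degrees C; CellTiter-Glo luminescence; curve fitting and curve-class assignment.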
HT1080 IDH1KD tx – toxicity to HT-1080 IDH1 knockdown cells (counter line); HT-1080 IDH1 knockdown viability, ATP luminescence, 48 h; Potency, µM (titrated, usually from 46.1 µM), for inactives: top-dose activity, negative = toxicity, hits mostly cytotoxic; 2% of 360,000 active; AID 686971;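 also: potency is read from the fitted curve at half-maximal effect; 0% = DMSO wells and -100% = cell-free medium wells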
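Luminescent ATP read-out (CellTiter-Glo, 10 min at room temperature) after 48 h compound exposure at 37 °C gave viability of IDH1-knockdown HT-1080 cells. Activity was normalised to DMSO and cell-free wells, then fitted as concentration-response curves.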
DT40 TDP1 CPT – growth inhibition of DT40 Tdp1-/-;hTDP1 cells with camptothecin (screen for TDP1 inhibitors); chicken DT40 Tdp1-/-;hTDP1 cells + 20 nM CPT, ATP luminescence, 48 h; 12% of 420,000 active; Potency, µM (series often up to 46.2 µM), without a hit: at the highest dose activity change, negative = growth inhibition, actives largely listed as inhibitors; also: potency is read from the fitted curve at half-maximal effect; nearly all actives have a fitted effect of over 55% in size
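Chicken DT40 Tdp1-/- cells stably complemented with human TDP1 were seeded at 400 cells/well in medium containing 20 nM camptothecin, exposed to pin-transferred compounds, and grown at 37 °C for at least 48 hr. Viability was read as ATP luminescence.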
DT40 TDP1 no CPT – qHTS for Inhibitors of human tyrosyl-DNA phosphodiesterase 1 (TDP1): qHTS in cells in absence of CPT; AID 686978, 2013; DT40 Tdp1-/- hTDP1 cells, no CPT, ATP luminescence, 48 h; 15% of 420,000 active; Potency, µM (highest dose often 46.2 µM), inactives show at the highest dose activity change, negative = growth inhibition, actives largely listed as inhibitors; also: potency is read from the fitted curve at half-maximal effect; nearly all actives have a fitted effect of over 55% in size
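No-CPT arm: Tdp1-/-;hTDP1 DT40 cells (400/well) plus compounds, incubated ≥48 hr at 37 °C. Readout CellTiter-Glo luminescence.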
IL-1B inflam inh – inflammasome signaling inhibition, IL-1 beta readout | THP-1 LPS/ATP IL-1B secretion, AlphaLISA, 16 h; hits give low values | activity change, % at 57.5 µM | 4.7% of 360,000 active | AID 743279; in the data active = activity change below about -50%; inconclusive = mostly about -30% to -49%
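Secreted IL-1B measured by AlphaLISA bead assay after 16 h compound exposure of THP-1 cells; compounds (final up to 57.5 uM) added 1 h before LPS (250 ng/mL) and ATP (1.25 mM) stimulation; lower signal means less secretion.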
The depositor's hits bear a star; ? = inconclusive; nt = no result given; [ ] = dose if it differs, or a comment. Compounds with a hit are over-represented: about 19% of the library has one in this group of screens. Unless noted, calls follow the shape of the dose curve; as a rule, active = well fitted curve in the direction sought with a large enough effect; inconclusive = small, poorly fitted or top-dose-only effect, or another doubt; inactive = no such curve, though single readings can be large; an effect the other way counts as inactive or inconclusive. Unless noted, % is scaled to controls: 0 for no effect and ±100 for the full control effect.

SMILES	HT1080-NT tox	HT1080 IDH1KD tx	DT40 TDP1 CPT	DT40 TDP1 no CPT	IL-1B inflam inh
O=C(Nc1ccccc1)N(CCCN1CCOCC1)Cc1cc2cc3c(cc2[nH]c1=O)OCCO3	-12%	-10%	?	10µM*	-26
Cc1ccc(S(=O)(=O)N(C)CCN(C)c2nc(-c3cccs3)nc3ccccc23)cc1	12%	23%	?	20µM*	nt
COC(=O)CCC(C)C1CCC2C3C(OC(C)=O)CC4CC(O)CCC4(C)C3CC(O)C12C (stereo not drawn)	-8%	-7%	?	16µM*	12
O=C(c1cc([N+](=O)[O-])[nH]n1)N1CCSCC1	18%	1%	30%	2%	14
CC(C)(C)c1ccc(S(=O)(=O)NC(=O)C2(C)CCN2C(=O)C2CC2)cc1 (stereo not drawn)	?	10%	-6%	3%	-27
CCC(C)N1CC(O)=C(c2nc3ccccc3[nH]2)C1=N (stereo not drawn)	4%	-21%	23µM*	?	?
CCc1ccc(C2C(C#N)=C(N)Oc3cc(N)ccc32)cc1 (stereo not drawn)	-24%	-16%	?	?	1
COCCN1C[C@@H](CO)O[C@@H](n2cnc3c(NCc4ccco4)ncnc32)C1	?	19%	-5%	3%	-19
CC(=O)c1sc(N/N=C\c2c(O)ccc3ccccc23)nc1C	?	-24%	0.92µM*	0.92µM*	74
CCOC(=O)/C(=C/C=C1\Sc2ccccc2N1CC)C(C)=O	0%	-4%	21µM*	21µM*	-69*
NC(COCc1ccccc1)c1csc(Nc2ccc(C(=O)NCCO)cc2)n1 (stereo not drawn)	-7%	6%	?	?	0
Cc1ccccc1Cn1c(C)c(C(=O)NCCC#N)sc1=O	?	2%	-5%	-5%	16
CC(C)Cc1ccc(S(=O)(=O)N2CCC(c3ccncc3)CC2)cc1	nt	nt	9.2µM*	7.3µM*	nt
COc1cccc(CN(Cc2ccco2)S(=O)(=O)c2ccc(S(=O)(=O)NCc3ccccc3)cc2)c1OC	1%	-11%	29µM*	?	-16
Nc1cc(=O)[nH]c(=S)[nH]1	nt	nt	1%	-14%	nt
O=C(Cc1csc(-c2ccccc2)n1)NCc1ccc(F)cc1	-16%	-19%	4%	-13%	2
COc1cccc2[nH]c(C(=O)NCc3ccccc3)cc12	-16%	2%	-6%	-22%	-22
CCc1ccccc1NC(=O)Cn1nnc2sc3c(c2c1=O)CCC(C(C)(C)C)C3 (stereo not drawn)	nt	nt	16µM*	15µM*	nt
CCc1cccc(NS(=O)(=O)c2ccc3c(c2)oc(=O)n3C)c1	-9%	-6%	?	?	0
CCOCC(=O)Nc1nc(-c2ccccc2)c(CC)s1	13%	3%	-26%	?	25
COc1ccc(CNS(=O)(=O)c2ccc3c(c2)CCN3C(=O)C2CC2)cc1	-26%	-9%	?	?	16
Cc1ccc2cc(C#N)c(NCCNC(=O)C3CC3)nc2c1C	-3%	-7%	15µM*	7.3µM*	?
CC(NC(=O)c1cccnc1)C(c1cccs1)N1CCN(c2ccccc2F)CC1 (stereo not drawn)	-22%	-3%	23µM*	?	-1
COc1ccc(-n2c(Cc3cccn3C)nnc2SCC(=O)Nc2ccc3c(c2)OCO3)cc1	7%	3%	18%	3%	-12
COc1ccc(Nc2c(C3CC3)nc3nc(C)cc(C)n23)cc1	7%	-11%	?	?	52
SMILES	HT1080-NT tox	HT1080 IDH1KD tx	DT40 TDP1 CPT	DT40 TDP1 no CPT	IL-1B inflam inh
COc1ccc(C(=O)C(CN2CCOCC2)c2ccccc2)cc1F (stereo not drawn)	?	12µM*	4.1µM*	2.6µM*	-101*
CC(C)(C)c1ccc(CC(=O)N2CCC2(C)C(=O)NS(=O)(=O)c2ccccc2)cc1 (stereo not drawn)	4%	5%	-3%	5%	-74*
Cc1ccc(CN2C(=O)c3ccccc3Sc3ccc(C(=O)NCc4ccco4)cc32)cc1	nt	nt	-21%	?	nt
COc1cc(NC(=O)c2cccc(S(=O)(=O)N3CCCCC3)c2)cc(OC)c1OC	-6%	-8%	23µM*	?	-2
O=c1ccn(Cc2ccccc2)c2ccccc12	1%	1%	12µM*	13µM*	31
CCCCN1C[C@H](c2ccccc2)[C@@H](CC(=O)NC)C1=O	0%	1%	-6%	-19%	42
Cc1ccc(C)c(NC(=O)CN(C)C(=O)c2cc3ccccc3oc2=O)c1	17%	8%	3%	3%	17
COCCn1cc(C(=O)N2CCN(C)CC2)c2c3ccccc3n(C)c2c1=O	7%	0%	-4%	?	-11
CS(=O)(=O)N1CCc2cc(-c3csc(NC(=O)C(c4ccccc4)c4ccccc4)n3)ccc21	?	0%	12µM*	?	16
OCCCNCc1cc2ccc(F)cc2nc1N1CCN(c2cccc(Cl)c2)CC1	nt	nt	-6%[9.04 µM]	-38%	nt
O=C1NC2(CCCCO2)CO1 (stereo not drawn)	8%	7%	-22%	3%	0
NC(Cc1ccc(F)cc1)c1csc(Nc2nccc(C(F)(F)F)n2)n1 (stereo not drawn)	23µM*	15µM*	?	15µM*	-59*
C=CC[C@H](CC(=O)N(CCO)Cc1ccccc1)C(=O)N[C@H](COC(=O)[C@@H](CC=C)CC(=O)OC(C)(C)C)Cc1c[nH]c2ccccc12	?	?	23µM*	16µM*	-65*
COc1ccc(N2CCN(c3ncnc4scc(-c5ccccc5)c34)CC2)cc1	?	?	-15%	16µM*	?
CCOC(=O)C1(Cc2ccc(Cl)cc2)CCN(Cc2nccn2CC)CC1	-5%	-20%	21µM*	?	-12
CCCNC(=O)c1cc(C2CCCN(C(=O)c3ccc(NC(C)=O)cc3)C2)on1 (stereo not drawn)	14%	3%	2%	-31%	1
Cc1cc(NC(=O)CSc2nc(C(C)(C)C)nc3ccccc23)no1	0%	1%	?	?	0
COc1cccc(C(=O)NNc2c3ccccc3nc3ccccc23)c1	-29%	-24%	?	12µM*	-4
O=[N+]([O-])c1ccc(CSc2ncnc3c2ncn3[C@@H]2O[C@H](CO)[C@@H](O)[C@H]2O)cc1	0%	-13%	?	13µM*	-24
CCCCc1ccc(NC(=O)N[C@@H](C)C(=O)O)cc1	22%	-1%	4.6µM*	5.2µM*	21
CCOC(=O)Cc1csc(SCC(=O)NC2CCCC2)n1	-1%	3%	-6%	-9%	15
CC1=N/C(=C/c2ccc([N+](=O)[O-])cc2)C(=O)N1c1ccc(Cl)cc1Cl	2%	-2%	?	26µM*	1

Screens from PubChem.
